{"source": "PubChem BioAssay (NCATS)", "key": {"[1]": {"biological_target": "Glutathione peroxidase 1 (Homo sapiens) (UniProt P07203)", "sequence (P07203 whole entry, looked up)": "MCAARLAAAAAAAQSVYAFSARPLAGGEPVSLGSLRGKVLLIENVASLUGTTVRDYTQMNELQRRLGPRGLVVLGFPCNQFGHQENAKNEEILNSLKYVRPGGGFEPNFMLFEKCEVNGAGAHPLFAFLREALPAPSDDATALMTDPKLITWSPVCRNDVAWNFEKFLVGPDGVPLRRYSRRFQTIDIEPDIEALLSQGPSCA", "test": "Primary qHTS Assay for Inhibitors of Recombinant Selenoprotein Glutathione Peroxidase 1 (GPX1) (AID 1845191); also: nearly all actives have a fitted effect of over 65% in size", "how_it_was_run": "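10 nM GPX1 + cpd, 30 min RT; start w/ 1 mM GSH, 0.5 mM cumene hydroperoxide, 0.5 mM NADPH, 100 nM GR, 0.01% BSA; buffer 50 mM Tris-HCl pH 7.5, 2 mM EDTA, 150 mM NaCl; Fl 340/450, 0 & 15 min.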"}, "[2]": {"biological_target": "Phospholipid hydroperoxide glutathione peroxidase GPX4 (Homo sapiens) (UniProt P36969)", "sequence (P36969 whole entry, looked up)": "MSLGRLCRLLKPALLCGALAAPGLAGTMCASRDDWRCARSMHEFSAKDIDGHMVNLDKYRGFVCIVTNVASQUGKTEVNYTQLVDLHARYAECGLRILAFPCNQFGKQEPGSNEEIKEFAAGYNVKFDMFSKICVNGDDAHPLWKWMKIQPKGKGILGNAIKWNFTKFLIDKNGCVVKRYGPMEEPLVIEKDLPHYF", "test": "Primary qHTS Assay for Inhibitors of Recombinant Selenoprotein Glutathione Peroxidase 4 (GPX4) (AID 1845192); also: nearly all actives have a fitted effect of over 65% in size", "how_it_was_run": "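NADPH consumption, followed by fluorescence at 340/450 nm between 0 and 15 min, reports GPX4 activity via coupled glutathione reductase (100 nM). Enzyme 200 nM was pre-exposed to compound 30 min; 0.5 mM cumene hydroperoxide and 1 mM GSH served as substrates.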"}, "[3]": {"test": "Quantitative High-Throughput drug screen in 47 multiple myeloma cell lines against the NCATS MIPE library collection: FR4_PLB cell viability assay (AID 1918924; also: nearly all actives have a fitted effect of over 35% in size; also: potency is read from the fitted curve at half-maximal effect)", "how_it_was_run": "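Luminescent ATP measurement with CellTiter-Glo gives viability, scaled between DMSO-only wells (100%) and media-only wells (0%). Cells, 500 per well, faced library compounds for 48 hours at 37C.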"}, "[4]": {"test": "Quantitative High-Throughput drug screen in 47 multiple myeloma cell lines against the NCATS MIPE library collection: Delta47_JCRB cell viability assay (AID 1918925; also: nearly all actives have a fitted effect of over 45% in size; also: potency is read from the fitted curve at half-maximal effect)", "how_it_was_run": "(§1)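 We plated 500 myeloma cells per well, pinned in MIPE 4.0 compounds, and incubated for 48 hours at 37C. ATP was then quantified with CellTiter-Glo, with DMSO and media-only wells defining 100% and 0%.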"}, "[5]": {"test": "Quantitative High-Throughput drug screen in 47 multiple myeloma cell lines against the NCATS MIPE library collection: AMO1_DSMZ cell viability assay (AID 1918927)", "how_it_was_run": "as §1"}}, "note": "Results filed as inconclusive are left out. A call without a number means that no potency is given here. Activity calls are given as the source filed them. Calls follow the shape of the dose curve; as a rule, active = well fitted curve in the direction sought with a large enough effect; inconclusive = small, poorly fitted or top-dose-only effect, or another doubt; inactive = no such curve, though single readings can be large; an effect the other way counts as inactive or inconclusive. For potency in this document: potency is read from the fitted curve at half-maximal effect.", "data": [{"smiles": "C[C@](O)(CS(=O)(=O)c1ccc(F)cc1)C(=O)Nc1ccc(C#N)c(C(F)(F)F)c1", "values": [{"measurement": "Potency", "setting": "[1]", "result": "inactive"}, {"measurement": "Potency", "setting": "[2]", "result": "inactive"}, {"measurement": "Potency", "setting": "[3]", "result": "14.8 µM (active)"}, {"measurement": "Potency", "setting": "[4]", "result": "372 nM (active)"}, {"measurement": "Potency", "setting": "[5]", "result": "662 nM (active)"}]}, {"smiles": "C=CCC1(C(C)CC)C(=O)NC(=O)NC1=O", "note": "(stereo not drawn)", "values": [{"measurement": "Potency", "setting": "[1]", "result": "inactive"}, {"measurement": "Potency", "setting": "[2]", "result": "inactive"}]}, {"smiles": "COP(=S)(OC)SCN1C(=O)c2ccccc2C1=O", "values": [{"measurement": "Potency", "setting": "[2]", "result": "inactive"}]}, {"smiles": "C[N+]1(CCF)[C@@H]2CC[C@H]1CC(OC(=O)C(O)(c1ccccc1)c1ccccc1)C2", "note": "(stereo partly drawn)", "values": [{"measurement": "Potency", "setting": "[1]", "result": "inactive"}, {"measurement": "Potency", "setting": "[2]", "result": "inactive"}]}, {"smiles": "Nc1ccc([As](=O)(O)O)cc1", "values": [{"measurement": "Potency", "setting": "[1]", "result": "inactive"}, {"measurement": "Potency", "setting": "[2]", "result": "inactive"}]}, {"smiles": "C[C@]12CCC(=O)C=C1CC[C@@H]1[C@@H]2CC[C@]2(C)C(=O)CC[C@@H]12", "values": [{"measurement": "Potency", "setting": "[1]", "result": "inactive"}, {"measurement": "Potency", "setting": "[2]", "result": "inactive"}]}, {"smiles": "O=C(Nc1ccc(Br)cc1)c1cc(Br)cc(Br)c1O", "values": [{"measurement": "Potency", "setting": "[2]", "result": "inactive"}]}, {"smiles": "CC(C)(C)NCC(O)c1cc(Cl)c(N)c(C(F)(F)F)c1", "note": "(stereo not drawn)", "values": [{"measurement": "Potency", "setting": "[1]", "result": "inactive"}, {"measurement": "Potency", "setting": "[2]", "result": "inactive"}]}, {"smiles": "O=C(O)CCCc1ccc(N(CCCl)CCCl)cc1", "values": [{"measurement": "Potency", "setting": "[1]", "result": "inactive"}, {"measurement": "Potency", "setting": "[2]", "result": "inactive"}, {"measurement": "Potency", "setting": "[5]", "result": "inactive"}]}, {"smiles": "CCC(CC)(CNC(=O)CCCO)c1cccc(OC)c1", "values": [{"measurement": "Potency", "setting": "[1]", "result": "inactive"}, {"measurement": "Potency", "setting": "[2]", "result": "inactive"}]}, {"smiles": "CCOC(=O)CC(SP(=S)(OC)OC)C(=O)OCC", "note": "(stereo not drawn)", "values": [{"measurement": "Potency", "setting": "[2]", "result": "inactive"}]}, {"smiles": "CNC(C)(C)Cc1ccccc1", "values": [{"measurement": "Potency", "setting": "[1]", "result": "inactive"}, {"measurement": "Potency", "setting": "[2]", "result": "inactive"}]}, {"smiles": "CN1C(=O)COc2c(C(=O)NC3CN4CCC3CC4)cc(Cl)cc21", "note": "(stereo not drawn)", "values": [{"measurement": "Potency", "setting": "[1]", "result": "inactive"}, {"measurement": "Potency", "setting": "[2]", "result": "inactive"}, {"measurement": "Potency", "setting": "[3]", "result": "inactive"}, {"measurement": "Potency", "setting": "[4]", "result": "inactive"}]}, {"smiles": "COP(=S)(OC)Oc1ccc(S(=O)(=O)N(C)C)cc1", "values": [{"measurement": "Potency", "setting": "[1]", "result": "inactive"}, {"measurement": "Potency", "setting": "[2]", "result": "inactive"}]}, {"smiles": "C[C@]12CC[C@H]3[C@@H](CC[C@@]45O[C@H]4C(O)=C(C#N)C[C@]35C)[C@H]1CC[C@H]2O", "values": [{"measurement": "Potency", "setting": "[1]", "result": "inactive"}, {"measurement": "Potency", "setting": "[2]", "result": "inactive"}, {"measurement": "Potency", "setting": "[5]", "result": "inactive"}]}, {"smiles": "C=C(C)[C@H]1CN[C@H](C(=O)O)[C@H]1CC(=O)O", "values": [{"measurement": "Potency", "setting": "[1]", "result": "inactive"}, {"measurement": "Potency", "setting": "[2]", "result": "inactive"}]}, {"smiles": "COC(=O)C(c1ccccc1)C1CCCCN1", "note": "(stereo not drawn)", "values": [{"measurement": "Potency", "setting": "[1]", "result": "inactive"}, {"measurement": "Potency", "setting": "[2]", "result": "inactive"}]}, {"smiles": "c1ccc2c(c1)sc1ccccc12", "values": [{"measurement": "Potency", "setting": "[1]", "result": "inactive"}, {"measurement": "Potency", "setting": "[2]", "result": "inactive"}]}, {"smiles": "C[C@@H](N)[C@@H](O)c1ccccc1", "values": [{"measurement": "Potency", "setting": "[2]", "result": "inactive"}]}, {"smiles": "C[C@]12CC[C@H]3[C@@H](CCC4=CC(=O)CC[C@@H]43)[C@@H]1CC[C@@H]2OC(=O)CCc1ccco1", "values": [{"measurement": "Potency", "setting": "[1]", "result": "inactive"}, {"measurement": "Potency", "setting": "[2]", "result": "inactive"}]}, {"smiles": "COc1cc(OC)c(OC)cc1C=O", "values": [{"measurement": "Potency", "setting": "[3]", "result": "inactive"}, {"measurement": "Potency", "setting": "[4]", "result": "inactive"}, {"measurement": "Potency", "setting": "[5]", "result": "inactive"}]}, {"smiles": "C#CC(O)(C=CCl)CC", "note": "(stereo not drawn)", "values": [{"measurement": "Potency", "setting": "[1]", "result": "inactive"}, {"measurement": "Potency", "setting": "[2]", "result": "inactive"}]}]}
